Source: PubChem BioAssay AID1851 (National Center for Advancing Translational Sciences (NCATS), 2009)
The whole screen tested about 16,000 compounds, of which about 5,700 (36%) were called active. Not shown: some 24% with an inconclusive outcome. The list shows a part of the results. Unmarked numbers belong to inactive results. Calls follow the shape of the dose curve; as a rule, active = well fitted curve in the direction sought with a large enough effect; inconclusive = small, poorly fitted or top-dose-only effect, or effect the other way; inactive = no such curve, though single readings can be large or run the other way.

molecular target: Cytochrome P450 1A2 (Homo sapiens) (UniProt P05177); assay: Cytochrome panel assay with activity outcomes; details: recombinant CYP, pro-luciferin dealkylation, luminescence, p450-cyp1a2; series mostly up to 57.1 µM; activity, negative = inhibition: at the top concentration
% is scaled to controls: 0 for no effect and ±100 for the full control effect.

Cytochrome P450 1A2 (Homo sapiens), sequence (P05177 whole entry, looked up): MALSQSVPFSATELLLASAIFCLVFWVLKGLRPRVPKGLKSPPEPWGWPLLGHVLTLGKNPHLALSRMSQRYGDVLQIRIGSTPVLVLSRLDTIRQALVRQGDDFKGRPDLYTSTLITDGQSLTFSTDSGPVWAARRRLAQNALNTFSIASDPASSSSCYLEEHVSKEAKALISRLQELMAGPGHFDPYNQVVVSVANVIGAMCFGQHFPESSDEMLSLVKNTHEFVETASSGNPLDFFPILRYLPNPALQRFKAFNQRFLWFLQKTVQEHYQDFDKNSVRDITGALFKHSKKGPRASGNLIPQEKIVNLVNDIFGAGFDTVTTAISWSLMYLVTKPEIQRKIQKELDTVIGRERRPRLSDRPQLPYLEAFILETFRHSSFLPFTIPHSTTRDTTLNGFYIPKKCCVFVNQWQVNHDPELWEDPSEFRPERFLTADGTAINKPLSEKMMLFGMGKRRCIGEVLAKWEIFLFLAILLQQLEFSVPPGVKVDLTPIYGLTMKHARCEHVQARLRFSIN

Compound | AC50 | activity, negative = inhibition
O=C(N/N=C1/C[C@@H](O)[C@@H](O)[C@@H]2[C@@H]3C(=O)N(Cc4ccccc4)C(=O)[C@H]3CC[C@@H]12)OCc1ccccc1 |  | -5.8% [at 11.4 µM]
Cc1ccc(C)c(-c2cc(C(=O)Nc3nccs3)c3ccccc3n2)c1 | 891 nM (active) | 
CC(C)NC1(C(N)=O)CCN(Cc2ccccc2)CC1 |  | 7.61% [at 2.29 µM]
N=C(N)SCc1cccc2c(=O)cc(-c3ccccc3)oc12 | 126 nM (active) | 
Cc1ccc(NC(=O)c2cc(Cl)nc3ccccc23)cc1 | 2000 nM (active) | 
COc1nnc(OC)c2ccccc12 | 2510 nM (active) | 
Cc1ccc(SCCCn2cnc3ccccc3c2=O)cc1 | 3160 nM (active) | 
C=CC[C@@H]1C=C[C@@H](O/N=C\[C@@H](OC)[C@H](C)/C=C\CC(=O)OC)[C@@H](CO)O1 |  | -0.319% [at 11.4 µM]
CN(C)C(=O)N1CCCC(C(=O)NCCc2ccccc2)C1 (centres undefined) |  | 8.15%
CC(=O)NCCNc1nc(-c2c(C)noc2C)nc2ccccc12 | 1580 nM (active) | 
Cc1n[nH]c(C)c1N=Nc1cc(Cl)ccc1Cl | 178 nM (active) | 
COc1ncc2nc(CCc3ccccc3)c(=O)n(CCC#N)c2n1 | 15800 nM (active) | 
C[C@H]1/C=C\CC(=O)OC[C@H](C)C(=O)N2CCC[C@@H]2C(=O)OC1 |  | 7.07% [at 11.4 µM]
COc1cccc(-c2cncnc2N(C)Cc2ccco2)c1 | 10000 nM (active) | 
CN(CC(=O)O/N=C(\N)c1ccccn1)S(=O)(=O)c1ccccc1 |  | -9.06%
COC(=O)[C@@]1(Cc2ccccc2)[C@H]2c3cc(C(=O)N(C)C)n(Cc4ccsc4Br)c3C[C@H]2CN1C(=O)c1ccccc1 |  | -17.5%
COc1cccc(/C(O)=C2/C(=O)C(=O)N(c3ccccn3)C2c2ccc(OC)c(OC)c2)c1 (centres undefined) |  | 12%
CN1CCc2[nH]nc(-c3n[nH]c4c3CN(C)CC4)c2C1 |  | -15.6% [at 11.4 µM]
COc1cccc(-c2ccc3ncnc(NC4CCNCC4)c3c2)c1 | 20000 nM (active) | 
CN1CCc2c(c3ccccc3n2C)C1 | 12600 nM (active) | 
C=Cc1c(C)c2cc3nc(cc4[nH]c(cc5nc(cc1[nH]2)C(C)=C5CCC(=O)O)c(CCC(=O)OC)c4C)[C@@]1(C)C3=CC=C(C(=O)OC)[C@H]1C(=O)OC (tested in a mixture with another compound) | 3980 nM (active) | 
CCOC(=O)C1=C(O)C(Nc2nccs2)(C(F)(F)F)N=C1C (centres undefined) |  | -21%
CC(C)=CCC/C(C)=C/CO/N=C1/C[C@@H](O)[C@@H](O)[C@@H]2[C@@H]3C(=O)N(C[C@@H]4CCCO4)C(=O)[C@H]3CC[C@H]12 |  | -0.0642% [at 11.4 µM]
O=C(/C=C/c1ccc(Cl)cc1)NCCN1CCOCC1 |  | -28.6%

Compound | AC50 | activity, negative = inhibition
CCn1ccnc1C[C@@H]1COc2ccccc2O1 | 15800 nM (active) | 
COCCNc1nc(-c2ccccc2OC)nc2ccccc12 | 794 nM (active) | 
CC(=O)N=c1sccn1CC(=O)c1ccc([N+](=O)[O-])cc1 | 22400 nM (active) | 
Cc1cc(C)c2c(N)c3ccccc3nc2n1 | 2240 nM (active) | 
Cc1ccccc1N1CCN(C(=O)c2ccccc2NC(=O)/C=C\C(=O)O)CC1 |  | 0.682%
COC(=O)c1ccc(CSc2nc3cc(Cl)ccc3s2)o1 | 2000 nM (active) | 
C/C(C[n+]1ccccc1)=N\N=C(N)N |  | -9.68% [at 11.4 µM]
O=C(Nc1ccc(-c2nc3ccccc3o2)cc1)c1ccc(N2CCOCC2)c([N+](=O)[O-])c1 |  | -22.7%
CCOc1ncccc1C(=O)OCC(=O)Nc1cc(C)ccc1C | 10000 nM (active) | 
Fc1ccc(CSc2ncnc3sc4c(c23)CCCC4)cc1 | 4470 nM (active) | 
COc1cccc2cc(C(=O)CC3(O)C(=O)N(Cc4ccccc4)c4ccccc43)c(=O)oc12 (centres undefined) | 15800 nM (active) | 
Cc1ccc(NC(=O)c2cc(NC(=O)CCC(=O)O)ccc2N2CCCCC2)cc1 |  | -14.5%
O=C(O)/C=C\c1c2ccc(=O)c(O)c-2oc2c(O)c(O)ccc12 |  | -19.8% [at 2.29 µM]
C[C@]12CC[C@H]3c4ccc(O)cc4CC[C@@H]3[C@H]1CC[C@@H]2OC(=O)CCC1CCCC1 |  | -12.2% [at 11.4 µM]
CN(C)c1ccc(-c2cncnc2N(C)Cc2ccco2)cc1 | 631 nM (active) | 
Cc1ccc(/C=N\NC(=O)c2cc(OCC(F)(F)F)ccc2OCC(F)(F)F)cc1 |  | -18.2%
CC(C)(C)NC(=O)C(Cc1ccccc1)NS(=O)(=O)c1ccc2c(c1)CCC(=O)N2 (centres undefined) |  | -16.2%
Cc1nc2ccc(NC(=O)Nc3ccnc4cccnc34)cc2o1 | 1000 nM (active) | 
COc1ccc(NC(=O)N2CC3(CCN(C(=O)c4ccco4)CC3)C2)cc1 |  | -9.08%
CCc1cc2c(Sc3nc4ccccc4s3)ncnc2s1 | 1580 nM (active) | 
NC(=O)c1ccc([N+](=O)[O-])cc1SCc1ccccc1 | 8910 nM (active) | 
C=CCSc1nnc(-c2cc3c(-c4ccccc4)nn(C)c3s2)n1C | 282 nM (active) | 
Cc1cccc(C(=O)O/N=C(\N)c2cccc([N+](=O)[O-])c2)c1 | 2510 nM (active) | 
O=c1c(CCc2ccccc2)nc2cnc(Oc3ccccc3)nc2n1C1CC1 | 7940 nM (active) | 

Compound | AC50 | activity, negative = inhibition
CCc1sc(N(C(=O)Cc2ccccc2)c2cccc(F)c2)nc1-c1ccc(C)cc1 |  | -5.51%
CCOCCCn1cnc2c(c1=O)c1nc3ccccc3nc1n2-c1ccccc1 | 4470 nM (active) | 
O=C(Nc1nnc(COc2ccc(Cl)cc2)s1)c1ccc([N+](=O)[O-])cc1 |  | 8.11%
O=c1nc2ccccc2c2n1CC(CN1CCN(c3cccc(Cl)c3)CC1)N2 (centres undefined) |  | -26.7%
CC(=O)N1CCN(c2ccc(NC(=O)c3ccc(C)cc3)cc2)CC1 |  | 0.154%
N=C(N)c1ccc(N=Nc2c(O)ccc3c2[nH]c2ccccc23)cc1 | 1580 nM (active) | 
O=S(=O)(O)C1CCNCC1 |  | 7.71%
CC(C)CC(=O)N1CCC(O)(CS(=O)(=O)Cc2ccc(Cl)cc2)CC1 |  | 11%
COc1ccc(NC(=O)c2ccc(COc3ccccc3)o2)cc1 | 2510 nM (active) | 
CC(=O)Nc1cccc(C(=O)OCc2ccc(C(=O)Oc3ccc(Cl)cc3)cc2)c1 |  | -6.94%
O=c1n(-c2ccccc2)c(=O)n2n1CC[C@H]1/C(=N\OCc3ccccc3)[C@H]3O[C@@H]3[C@@H](O)[C@@H]12 |  | -12.4% [at 11.4 µM]
CN(C)CCCn1c2c3ccccc3ccc2c2oc(=O)c3ccccc3c21 | 316 nM (active) | 
C=CC[C@@H]1C=C[C@H](O/N=C(\C)CCN2CCCCc3nc(C)c(C)cc32)[C@H](CO)O1 |  | -6.73% [at 11.4 µM]
CN(C)c1ncc2nc(-c3ccc(F)cc3)c(=O)n(Cc3cccs3)c2n1 | 1000 nM (active) | 
Cc1noc(NS(=O)(=O)c2cccc3c(N(C)C)cccc23)c1C |  | -11.1%
COc1cc(=O)n2c(n1)SCCC2 |  | -1.28%
Cc1ccnn2cc3c(=O)n(C)c(=O)n(C)c3c12 | 12600 nM (active) | 
CN[C@]1(C)[C@@H]2CC[C@@H](C2)C1(C)C |  | -2.74%
O=C(NNC(=O)c1ccccc1O)c1ccc(Cl)cc1 | inactive | 
COc1ccc(Cc2nnc(NC(=O)c3cccc([N+](=O)[O-])c3C)s2)cc1 |  | 8.33%
CC(=O)Nc1ccc2c(c1)C(=Nc1ccc(C(=O)O)cc1)c1ccccc1-2 | 316 nM (active) | 
COc1ccc(COC(=O)N/N=C2/C[C@@H](O)[C@@H](O)[C@@H]3[C@@H]4C(=O)N(c5cccc(Oc6ccccc6)c5)C(=O)[C@H]4CC[C@H]23)cc1 |  | 3.29% [at 11.4 µM]
Cc1cccc(Nc2ccccc2C(=O)OCC(=O)N(C)C2CCS(=O)(=O)C2)c1C (centres undefined) |  | -12.7%
CCOC(=O)C1CCCN(C(=O)CSCc2ccccc2)C1 (centres undefined) |  | -15.5%

Compound | AC50 | activity, negative = inhibition
Cn1c(SC2=CS(=O)(=O)c3ccccc32)nc2ccccc21 | 6310 nM (active) | 
CCO/C(C)=N/n1c2nc3ccccc3nc2c2c(=O)n(CC(C)C)c(C)nc21 |  | -20.5%
Nc1ccc(N2CCN(C(=O)c3ccco3)CC2)cc1 |  | 16.2%
O=C1[C@H]2[C@H]3[C@H](O)[C@H](O)C/C(=N/OCc4ccccc4)[C@H]3CC[C@@H]2C(=O)N1Cc1ccc2c(c1)OCO2 |  | -4.06% [at 11.4 µM]
Cc1ccc(-n2nc3ccc(NC(=O)c4ccc5c(c4)OCO5)cc3n2)cc1 |  | -26.7%
Cc1cc(C)cc(C(=N)c2ccccc2Cc2cccc3ccccc23)c1 |  | -5.4% [at 2.29 µM]
COc1cc(C)cc(OC)c1/C=C\C(=O)O |  | -6.92% [at 11.4 µM]
Cc1cc(N2CCOCC2)ccc1/C=C1\SC(=O)N(C(C)C)C1=O | 14100 nM (active) | 
COc1ccc(-c2cc(C(F)(F)F)nc(N3CCN(C)CC3)n2)cc1OC | 2820 nM (active) | 
Cc1onc(-c2ccccc2)c1C(=O)NC(CC(=O)O)c1ccc(OC(C)C)cc1 (centres undefined) |  | -19.1%
Cn1c(=O)c2[nH]c(CCCCc3nc4ccccc4[nH]3)nc2n(C)c1=O |  | -15.8% [at 11.4 µM]
CCOc1ccc(/C(O)=C2\C(=O)C(=O)N(CCOCCO)C2c2ccccc2OC)cc1 (centres undefined) |  | -4.5%
COCCNc1nc(-c2cccc(OC)c2)nc2ccccc12 | 200 nM (active) | 
COc1cc([C@H](O)CO)ccc1O |  | -7.89%
Oc1ccc([C@@H]2CNCc3sccc32)cc1O |  | 3.98%
COc1ccc(S(=O)(=O)NCCC(=O)NCc2ccc(F)cc2)cc1 |  | -6.97%
CC[C@H](C(=O)c1cccs1)C(O)(C(F)(F)F)C(F)(F)F |  | -17.5% [at 2.29 µM]
COCCNc1nc(-c2ccccc2C)nc2ccccc12 | 1260 nM (active) | 
COc1cccc(/C=N/Nc2nc(N3CCCC3)nc(N3CCCC3)n2)c1O | 2510 nM (active) | 
CC(NC(=O)OCc1ccccc1)C(=O)NCC1CCCO1 (centres undefined) | 12600 nM (active) | 
O=C1Nc2cc(Cl)c(Cl)cc2N(O)N1c1ccc(Cl)c(Cl)c1 |  | -19.1%
COc1ccc2[nH]cc(CCNc3ccnc(-c4ccccc4C)n3)c2c1 | 316 nM (active) | 
